Screens (PubChem)
IL1B secr inh: inhibitors of inflammasome signaling (IL-1 beta secretion); activity change, % at 57.5 µM; hit rate 4.7% among 360,000; THP-1 LPS/ATP IL-1B secretion, AlphaLISA, 16 h; active compounds read low; AID 743279; in the data active means activity change below about -50%; inconclusive means mostly about -30% to -49%
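THP-1 cells pretreated 1 hr with compounds (up to 57.5 uM final), then stimulated with LPS (250 ng/mL final) plus ATP (1.25 mM final); secreted IL-1B measured by AlphaLISA after 16 hr, decreased signal indicating inhibition.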
DT40 TDP1 CPT: DT40-hTDP1 cell growth loss with CPT | chicken DT40 Tdp1-/-;hTDP1 cells + 20 nM CPT, ATP luminescence, 48 h | Potency, µM (series often up to 46.2 µM), for the others: at the highest dose activity change, negative = growth inhibition, actives largely listed as inhibitors | hit rate 12% among 420,000; further: potency means the concentration at half of the fitted maximal effect; nearly all actives have a fitted effect of over 55% in size
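Chicken DT40 Tdp1-/- cells stably complemented with human TDP1 were seeded at 400 cells/well in medium containing 20 nM camptothecin, exposed to pin-transferred compounds, and grown at 37 °C for at least 48 hr. Viability was read as ATP luminescence.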
HT1080 IDH1KD tx: toxicity to HT-1080 IDH1 knockdown cells (counter line). hit rate 2% among 360,000. Potency, µM (titrated, usually from 46.1 µM), for the others: at the highest dose activity, negative = toxicity, hits mostly cytotoxic. HT-1080 IDH1 knockdown viability, ATP luminescence, 48 h;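 further: potency means the concentration at half of the fitted maximal effect; 0% = DMSO wells and -100% = cell-free medium wells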
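Cytotoxicity counter-line: IDH1KD HT-1080, 48 h, CellTiter-Glo. Curves classed by r2, magnitude and activity.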
DT40 TDP1 no CPT: qHTS for Inhibitors of human tyrosyl-DNA phosphodiesterase 1 (TDP1): qHTS in cells in absence of CPT | DT40 Tdp1-/- hTDP1 cells, no CPT, ATP luminescence, 48 h | Potency, µM (series often up to 46.2 µM), for inactives: at the highest dose activity change, negative = growth inhibition, most hits filed as inhibitors | hit rate 15% among 420,000; further: potency means the concentration at half of the fitted maximal effect; nearly all actives have a fitted effect of over 55% in size
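DT40 Tdp1-/-;hTDP1 cells, no CPT (DMSO vehicle only), 400 cells/well; compounds pin-transferred; ≥48 hr, 37 °C; CellTiter-Glo 30 min RT dark, luminescence read.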
HT1080-NT tox: kills 2HG-producing HT-1080-NT fibrosarcoma cells | Potency, µM (top dose mostly 46.1 µM), inactives show top-dose activity, negative = less viability, usual class: cytotoxic | AID 686970 | hit rate 1.6% among 360,000 | HT-1080-NT fibrosarcoma viability, CellTiter-Glo ATP luminescence, 48 h;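 further: NT is the 2HG producing partner of a matched IDH1 knockdown line; potency means the concentration at half of the fitted maximal effect; 0% = DMSO-treated cells and -100% = media-only wells without cells; nearly all actives have a fitted effect of over 55% in size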
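Fibrosarcoma NT cells, 750 per well in 5% FBS RPMI, were exposed to compound for 48 hours. Viability: CellTiter-Glo luminescence.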
* = called active by the depositor. Hits are enriched below; roughly 19% of the tested compounds scored in any of these assays. Unless noted, the call rests on the fitted dose curve; in most records, active means well fitted curve in the direction sought with a large enough effect; inconclusive means small, poorly fitted or top-dose-only effect, or another doubt; inactive means no such curve, though single readings can be large; an effect the other way counts as inactive or inconclusive. Unless noted, on the % scale 0 is the no-effect control and ±100 the full control effect.

How did COc1ccc(C#Cc2ccc3c(c2)O[C@@H](CN(C)C(=O)Nc2cccc(OC)c2)[C@H](C)CN([C@@H](C)CO)S3(=O)=O)cc1 do in these assays?
IL1B secr inh: 19; DT40 TDP1 CPT: -24%; HT1080 IDH1KD tx: inconclusive; DT40 TDP1 no CPT: 18µM*; HT1080-NT tox: -29%

Results for COc1ccc(N(CC(=O)N2CCN(c3ccc(F)cc3)CC2)S(=O)(=O)c2c(C)noc2C)cc1 ?
IL1B secr inh: -1; DT40 TDP1 CPT: 26µM*; HT1080 IDH1KD tx: 4%; DT40 TDP1 no CPT: inconclusive; HT1080-NT tox: -4%

What do the screens show for `COc1ccccc1CCNC(=O)C(=O)NCC(c1ccco1)S(=O)(=O)c1ccc(F)cc1` (centres undefined)?
DT40 TDP1 CPT: 16µM*; DT40 TDP1 no CPT: inconclusive

How did CN(C)Cc1cc(C(C)(C)c2ccccc2)ccc1O do in these assays?
IL1B secr inh: inconclusive; DT40 TDP1 CPT: 23µM*; HT1080 IDH1KD tx: -28%; DT40 TDP1 no CPT: inconclusive; HT1080-NT tox: -1%

Results for COc1ccc(CC(=O)NCCc2csc(-c3ccc(Cl)cc3)n2)cc1 ?
DT40 TDP1 CPT: 18µM*; DT40 TDP1 no CPT: 16µM*

Results for CC1CCN(C(=O)C2CCN(S(=O)(=O)c3ccc4c(c3)CC(C)N4C(=O)C3CC3)CC2)CC1 (centres undefined) ?
IL1B secr inh: -30; DT40 TDP1 CPT: -17%; HT1080 IDH1KD tx: -25%; DT40 TDP1 no CPT: inconclusive; HT1080-NT tox: -13%

How did Cc1ccc(CNC(=O)c2ccc3nc(SCc4ccc(F)cc4)[nH]c3c2)cc1 do in these assays?
DT40 TDP1 CPT: 15µM*; DT40 TDP1 no CPT: 13µM*
